Molecules are shown by their SMILES. Compounds without any hit were thinned out: in the full panel of roughly 83,000, 20% have a hit.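 96-well plates, one dose, 48 hours. Percent growth reported; active if below 10.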 Activity calls are given as the source filed them.

The assay deals with SK-MEL-2 melanoma. As to the kind of experiment: NCI-60 one-dose screen, 48 h (100 = growth as untreated, 0 = no growth, -100 = all killed). Conditions: 10 µM unless noted.
Consider `CC[n+]1ccc2c(c1)C(=O)c1nccc3c1c-2nc1ccccc13`, for which the growth was -34% (active).

With `COc1ccc(-c2csc(NC(=O)CN3CCN(c4cc5c(cc4F)c(=O)c(C(=O)O)cn5C4CC4)CC3)n2)cc1`, the growth was -11.5% (active).

Regarding `O=C1c2cc3c(cc2-c2c1c1cc(F)c(F)cc1c(=O)n2C[C@H](O)CO)OCO3`, the growth was -26% (active).

With `Cn1c2ccccc2c2c3c(c4c5ccccc5n(CCCCCC#N)c4c21)C(=O)N(O)C3=O`, the growth was 34.5% (inactive).

With `CCOC(=O)c1c2c(n3ccc(NC(=O)CCN4CCOCC4)cc13)C(=O)c1ncccc1C2=O`, the growth was 30.9% (inactive).

Turning to `Oc1ccccc1N=Cc1c(O)ccc2ccccc12`, the growth is 62.4% (inactive).

As for `O=c1ccc2cc3ccccc3cc2[nH]1`, the growth was 97.5% (inactive).

Turning to `O=C(Nc1ccc(Oc2ccc(F)cc2)c(Cl)c1)c1cccnc1`, the growth is 91.3% (inactive).

For `CCCCCCCCCc1cc(CN2CCCCC2)c(O)c(CN2CCCCC2)c1`, the growth is 86.7% (inactive).

Turning to `CC/C(Cc1ccccc1)=C(\c1ccc(OCCN2CCCC2)cc1)c1ccc(OC(C)=O)cc1`, the growth was 104% (inactive).

For the compound `C=C1CC[C@@H]2[C@](C)(COC(C)=O)[C@H](OC(C)=O)CC[C@@]2(C)[C@@H]1CC(Nc1ccc(S(=O)(=O)Nc2nc(C)cc(C)n2)cc1)C1=CCOC1=O` (stereo partly drawn), the growth is 88.5% (inactive).

Turning to `COc1ccc2c(c1)C(=O)/C(=C/c1cccc(OCC(=O)Nc3nc4c(s3)CCCC4)c1)O2`, the growth is -67.3% (active).

As to `O=C([C@@H](COCc1ccccc1)N1C(=O)[C@@H](N2C(=O)OC[C@@H]2c2ccccc2)[C@H]1/C=C/c1ccccc1)N1CCC(CCN2CCCCC2)CC1`, the growth is 71.7% (inactive).

Values taken from PubChem BioAssay (NCI).
